Outcome and Potency data for seven molecules are collected here from PubChem BioAssay (Tox21).

Each structure is given as a SMILES string. Unmarked numbers belong to inactive results. Results filed as inconclusive are left out. Calls of active or inactive are those of the source. Unless noted, calls come from the whole dose curve; as a rule, active = well fitted curve in the direction sought with a large enough effect in the repeat runs; inconclusive = weak or mixed curves; inactive = no such curve, though single readings can be large; an effect the other way counts as inactive or inconclusive.

Assay [1] can be described thus: qHTS assay to identify small molecule agonists of the TGF-beta/Smad signaling pathway - cell viability counter screen (AID 1346829). Note: top concentration of the series differs between compounds; nearly all actives have a fitted effect of over 45% in size. The method in brief: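 In parallel with the Smad reporter read, viability of HEK 293T cells stably carrying SBE-bla is quantified by ATP luminescence following 5 hr compound treatment.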
Background: In qHTS, concentration-response curves come from the screen itself.

A short description of assay [2]: qHTS assay to identify small molecule agonists of the TGF-beta/Smad signaling pathway (AID 1346859; active = well fitted activation curve with a large enough effect in the signal ratio in the repeat runs, not every such curve was filed as active; the % refers to the signal ratio; note: series mostly up to about 77 µM). In outline:
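After overnight seeding, SBE-bla HEK 293T cells are dosed with compounds in DMSO and kept 5 hr at 37 C, 5% CO2. LiveBLAzer-type FRET substrate is then applied for 2 hr at room temperature.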

Assay [3] has as its target Thyrotropin-releasing hormone receptor (Homo sapiens) (UniProt P34981). Briefly: qHTS assay to identify small molecule antagonists of the thyrotropin-releasing hormone receptor (TRHR) signaling pathway (AID 1346877; active = well fitted inhibition curve with a large enough effect in the repeat runs, not every such curve was filed as active; note: series mostly up to about 51 µM). The method in brief: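 TRHR-expressing HEK293 cells were seeded, cultured 18 h at 37 °C, then loaded with calcium dye for 2 h. Compounds were pre-incubated 5 min at room temperature before 1 nM TRH (final) was added, and kinetic fluorescence was recorded for 3 min.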

For assay [4] the target is unchanged. Description: qHTS assay to identify small molecule agonists of the thyrotropin-releasing hormone receptor (TRHR) signaling pathway (AID 1346891; calls by dose curve; note: series mostly up to about 58 µM). The method in brief: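 Compounds were tested as agonists at 15 concentrations, in triplicate, on TRHR-Hek293 cells; calcium-sensitive dye fluorescence was recorded for 3 min following addition.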
Assay [5] can be described thus: Human pregnane X receptor (PXR) small molecule agonists, qHTS cell viability counter screen (AID 1346977). Note: nearly all actives have a fitted effect of over 50% in size. The method in brief: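 Viability counter screen: CellTiter-Fluor signal in PXR-Luc HepG2 cells, 24hr compound exposure, 37C, 5% CO2.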
Assay [6] is described as follows: Caspase-3/7 induction in HepG2 cells by small molecules, qHTS assay (AID 1346978). Note: nearly all actives have a fitted effect of over 15% in size. The method in brief: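 Wild-type HepG2 cells (2,000/well) were settled 5 h at 37 C, 5% CO2, then exposed to compounds in DMSO for 17 h. Caspase-3/7 activity was read by luminescence 30 min after adding Caspase-Glo 3/7 reagent at room temperature.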
Assay [7] can be described thus: Caspase-3/7 induction in CHO-K1 cells by small molecules, qHTS cell viability counter screen (AID 1346979). Note: nearly all actives have a fitted effect of over 35% in size. The method in brief:
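Viability readout by fluorescence (CellTiter-Fluor) on wild-type CHO-K1 cells exposed for 16hr at 37C and 5% CO2 to compounds delivered in DMSO; reagent incubated 1hr before reading.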

Assay [8] in a line: Caspase-3/7 induction in CHO-K1 cells by small molecules, qHTS assay (AID 1346980). Note: nearly all actives have a fitted effect of over 15% in size. In outline:
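Wild-type cells were seeded at 1,500 per well and settled 5 hr at 37 C, 5% CO2, then exposed to DMSO-dissolved compounds for 17 hr. Caspase-Glo 3/7 reagent was added, and luminescence was read after 30min at room temperature.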

Assay [9] can be described thus: Caspase-3/7 induction in HepG2 cells by small molecules, qHTS cell viability counter screen (AID 1346981). Note: series mostly up to about 92 µM; nearly all actives have a fitted effect of over 30% in size. In outline: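 Wild-type HepG2 cells (2,000/well) were allowed to settle for 5 hr at 37 C, 5% CO2, then dosed with compounds in DMSO by pin transfer. After 16 hr at 37 C, CellTiter-Fluor was added and fluorescence read 1 hr later.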
The target of assay [10] is Nuclear receptor subfamily 1 group I member 2 (Homo sapiens) (UniProt O75469). Briefly: Human pregnane X receptor (PXR) small molecule agonists, qHTS assay (AID 1346982). Note: nearly all actives have a fitted effect of over 35% in size. In outline:
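PXR-Luc HepG2 cells (CYP3A4 promoter-driven luciferase) were seeded in medium with 5% charcoal-stripped FBS, left 5 hr at 37 C, then exposed to compounds in DMSO for 24 hr. Luminescence was read after ONE-Glo addition.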

The target of assay [11] is Cytochrome P450 2D6 (Homo sapiens) (UniProt P10635). Briefly: Cytochrome P450 Family 2 Subfamily D Member 6 (CYP2D6) small molecule antagonists: luciferase reporter qHTS assay (AID 1671196). Note: series mostly up to about 120 µM; nearly all actives have a fitted effect of over 50% in size. The method in brief: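 CYP2D6 enzyme–substrate mix was held with compound for 10 min at room temperature, then NADPH regeneration solution was added and the reaction ran 1 h at room temperature. Luciferin product was detected by luminescence after 20 min with detection reagent.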

In assay [12] the target is Cytochrome P450 2C9 (Homo sapiens) (UniProt P11712). Briefly: Cytochrome P450 Family 2 Subfamily C Member 9 (CYP2C9) small molecule antagonists: luciferase reporter qHTS assay (AID 1671198). Note: series mostly up to about 120 µM; nearly all actives have a fitted effect of over 50% in size. The method in brief: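 CYP2C9 activity was measured with a P450-Glo proluciferin substrate. Enzyme–substrate mix was held with compound for 10 min at room temperature, then NADPH regeneration solution was added for 1 h at 37C. Luciferin product was read as luminescence.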
A general note: Reporter assays use an easily measured gene product as a stand-in for the process of interest.

The target of assay [13] is Cytochrome P450 1A2 (Homo sapiens) (UniProt P05177). Description: Cytochrome P450 Family 1 Subfamily A Member 2 (CYP1A2) small molecule antagonists: luciferase reporter qHTS assay (AID 1671199). Note: nearly all actives have a fitted effect of over 50% in size. Note: potency is the fitted concentration of half-maximal effect. The method in brief: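 Human CYP1A2 activity measured with a P450-Glo proluciferin substrate; compounds in DMSO preincubated 10 min at room temperature with enzyme-substrate mix, then NADPH regeneration system added for 1 h. Luciferin detection reagent, 20 min, luminescence read.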

Assay [14] deals with Voltage-gated inwardly rectifying potassium channel KCNH2 (Homo sapiens) (UniProt Q12809). Description: Human Ether-a-go-go-Related Gene (hERG) channel small molecule antagonists: fluorescence cell-based qHTS assay (AID 1671200). In outline: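 Thallium served as the potassium surrogate; its influx into dye-loaded U2OS cells carrying the channel was measured by fluorescence over 2 min.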
On the technique in general: The hERG channel carries a current that helps repolarise heart muscle cells.

Assay [15] concerns the target Cytochrome P450 3A4 (Homo sapiens) (UniProt P08684). Description: Cytochrome P450 Family 3 Subfamily A Member 4 (CYP3A4) small molecule antagonists: luciferase reporter qHTS assay (AID 1671201). The method in brief: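 Relative luminescence units after 20 min with luciferin detection reagent served as read-out. Beforehand, CYP3A4 turned over a proluciferin substrate for 1 h at room temperature with NADPH regeneration, following 10 min compound preincubation.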

For assay [16], the target named is Cytochrome P450 2C19 (Homo sapiens) (UniProt P33261). Description: Cytochrome P450 Family 2 Subfamily C Member 19 (CYP2C19) small molecule antagonists: luciferase reporter qHTS assay (AID 1671197). Note: series mostly up to about 120 µM; nearly all actives have a fitted effect of over 65% in size. In outline: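 Compounds were tested on CYP2C19 activity via proluciferin conversion to luciferin. The 37C, 1 h reaction followed NADPH addition; detection reagent stopped it.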
Cytochrome P450 2C19 (Homo sapiens), sequence (P33261 whole entry, looked up): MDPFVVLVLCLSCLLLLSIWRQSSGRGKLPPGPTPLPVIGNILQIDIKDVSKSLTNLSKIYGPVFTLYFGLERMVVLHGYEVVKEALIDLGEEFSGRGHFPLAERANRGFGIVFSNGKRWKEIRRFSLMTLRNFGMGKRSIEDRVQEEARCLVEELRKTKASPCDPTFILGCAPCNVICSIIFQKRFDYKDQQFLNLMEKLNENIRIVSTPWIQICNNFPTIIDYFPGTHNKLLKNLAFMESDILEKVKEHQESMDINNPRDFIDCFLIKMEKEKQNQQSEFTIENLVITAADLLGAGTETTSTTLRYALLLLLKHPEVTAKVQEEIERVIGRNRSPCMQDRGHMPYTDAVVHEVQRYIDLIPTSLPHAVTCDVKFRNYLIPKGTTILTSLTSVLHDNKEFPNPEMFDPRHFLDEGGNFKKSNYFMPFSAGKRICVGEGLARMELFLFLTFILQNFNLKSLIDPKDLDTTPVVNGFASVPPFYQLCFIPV

Cytochrome P450 2C9 (Homo sapiens), sequence (P11712 whole entry, looked up): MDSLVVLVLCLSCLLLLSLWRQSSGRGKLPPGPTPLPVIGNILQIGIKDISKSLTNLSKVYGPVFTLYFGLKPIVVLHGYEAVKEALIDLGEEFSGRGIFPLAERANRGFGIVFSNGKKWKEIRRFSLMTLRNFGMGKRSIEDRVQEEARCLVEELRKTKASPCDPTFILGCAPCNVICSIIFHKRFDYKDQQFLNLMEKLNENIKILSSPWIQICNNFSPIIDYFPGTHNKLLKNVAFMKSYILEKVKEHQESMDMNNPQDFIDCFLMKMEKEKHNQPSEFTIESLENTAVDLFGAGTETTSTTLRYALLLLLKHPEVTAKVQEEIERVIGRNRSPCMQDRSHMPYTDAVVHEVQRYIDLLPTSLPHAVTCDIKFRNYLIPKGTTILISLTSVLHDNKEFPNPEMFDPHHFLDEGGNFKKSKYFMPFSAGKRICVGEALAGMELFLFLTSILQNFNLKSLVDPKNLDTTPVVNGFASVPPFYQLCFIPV
Cytochrome P450 2D6 (Homo sapiens), sequence (P10635 whole entry, looked up): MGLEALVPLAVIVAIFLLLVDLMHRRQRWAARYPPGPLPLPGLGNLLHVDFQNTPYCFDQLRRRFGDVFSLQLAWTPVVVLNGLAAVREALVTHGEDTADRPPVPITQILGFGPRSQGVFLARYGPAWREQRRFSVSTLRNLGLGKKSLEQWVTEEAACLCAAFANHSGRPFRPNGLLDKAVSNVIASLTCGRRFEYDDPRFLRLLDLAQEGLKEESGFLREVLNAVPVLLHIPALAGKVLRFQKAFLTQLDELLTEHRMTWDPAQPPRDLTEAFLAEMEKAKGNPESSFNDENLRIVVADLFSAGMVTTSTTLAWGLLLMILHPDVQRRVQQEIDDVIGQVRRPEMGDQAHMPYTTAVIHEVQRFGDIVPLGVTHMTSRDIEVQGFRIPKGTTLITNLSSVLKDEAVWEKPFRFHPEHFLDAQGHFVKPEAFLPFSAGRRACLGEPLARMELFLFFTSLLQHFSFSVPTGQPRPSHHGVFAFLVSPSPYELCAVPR
Nuclear receptor subfamily 1 group I member 2 (Homo sapiens), sequence (O75469 whole entry, looked up): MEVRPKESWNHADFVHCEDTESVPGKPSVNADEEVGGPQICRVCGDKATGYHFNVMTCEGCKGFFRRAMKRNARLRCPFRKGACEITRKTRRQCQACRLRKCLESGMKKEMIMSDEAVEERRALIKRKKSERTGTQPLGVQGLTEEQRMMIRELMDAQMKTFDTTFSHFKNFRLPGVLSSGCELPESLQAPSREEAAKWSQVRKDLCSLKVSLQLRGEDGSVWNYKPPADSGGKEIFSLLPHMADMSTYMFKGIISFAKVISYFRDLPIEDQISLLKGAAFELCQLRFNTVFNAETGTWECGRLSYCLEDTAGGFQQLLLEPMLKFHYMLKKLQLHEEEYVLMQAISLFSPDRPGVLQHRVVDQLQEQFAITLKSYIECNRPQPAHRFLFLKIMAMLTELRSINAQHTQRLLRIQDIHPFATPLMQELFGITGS
Thyrotropin-releasing hormone receptor (Homo sapiens), sequence (P34981 whole entry, looked up): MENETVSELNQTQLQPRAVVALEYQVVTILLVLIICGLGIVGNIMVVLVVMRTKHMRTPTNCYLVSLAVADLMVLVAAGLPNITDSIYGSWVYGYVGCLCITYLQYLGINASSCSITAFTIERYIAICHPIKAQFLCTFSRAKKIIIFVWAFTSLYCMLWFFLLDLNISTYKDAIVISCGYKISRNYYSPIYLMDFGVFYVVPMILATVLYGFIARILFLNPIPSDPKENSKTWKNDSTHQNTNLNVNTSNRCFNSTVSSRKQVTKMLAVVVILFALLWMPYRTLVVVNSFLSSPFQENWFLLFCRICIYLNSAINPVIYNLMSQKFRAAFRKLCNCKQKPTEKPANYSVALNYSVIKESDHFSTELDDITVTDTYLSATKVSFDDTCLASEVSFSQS
Cytochrome P450 3A4 (Homo sapiens), sequence (P08684 whole entry, looked up): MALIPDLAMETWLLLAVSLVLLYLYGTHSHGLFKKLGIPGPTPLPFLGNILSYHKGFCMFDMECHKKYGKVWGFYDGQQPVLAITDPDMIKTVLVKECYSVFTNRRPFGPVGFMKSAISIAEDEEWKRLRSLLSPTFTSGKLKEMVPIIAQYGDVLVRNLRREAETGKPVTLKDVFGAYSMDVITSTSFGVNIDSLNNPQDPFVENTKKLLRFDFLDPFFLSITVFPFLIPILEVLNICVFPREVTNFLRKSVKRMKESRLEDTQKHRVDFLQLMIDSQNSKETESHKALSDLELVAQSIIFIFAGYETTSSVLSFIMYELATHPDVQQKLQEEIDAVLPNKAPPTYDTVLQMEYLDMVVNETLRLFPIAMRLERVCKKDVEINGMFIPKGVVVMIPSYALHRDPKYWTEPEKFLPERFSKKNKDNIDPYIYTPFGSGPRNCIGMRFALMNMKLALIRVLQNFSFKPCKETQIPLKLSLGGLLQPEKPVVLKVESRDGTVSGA
Voltage-gated inwardly rectifying potassium channel KCNH2 (Homo sapiens), sequence (Q12809 whole entry, looked up): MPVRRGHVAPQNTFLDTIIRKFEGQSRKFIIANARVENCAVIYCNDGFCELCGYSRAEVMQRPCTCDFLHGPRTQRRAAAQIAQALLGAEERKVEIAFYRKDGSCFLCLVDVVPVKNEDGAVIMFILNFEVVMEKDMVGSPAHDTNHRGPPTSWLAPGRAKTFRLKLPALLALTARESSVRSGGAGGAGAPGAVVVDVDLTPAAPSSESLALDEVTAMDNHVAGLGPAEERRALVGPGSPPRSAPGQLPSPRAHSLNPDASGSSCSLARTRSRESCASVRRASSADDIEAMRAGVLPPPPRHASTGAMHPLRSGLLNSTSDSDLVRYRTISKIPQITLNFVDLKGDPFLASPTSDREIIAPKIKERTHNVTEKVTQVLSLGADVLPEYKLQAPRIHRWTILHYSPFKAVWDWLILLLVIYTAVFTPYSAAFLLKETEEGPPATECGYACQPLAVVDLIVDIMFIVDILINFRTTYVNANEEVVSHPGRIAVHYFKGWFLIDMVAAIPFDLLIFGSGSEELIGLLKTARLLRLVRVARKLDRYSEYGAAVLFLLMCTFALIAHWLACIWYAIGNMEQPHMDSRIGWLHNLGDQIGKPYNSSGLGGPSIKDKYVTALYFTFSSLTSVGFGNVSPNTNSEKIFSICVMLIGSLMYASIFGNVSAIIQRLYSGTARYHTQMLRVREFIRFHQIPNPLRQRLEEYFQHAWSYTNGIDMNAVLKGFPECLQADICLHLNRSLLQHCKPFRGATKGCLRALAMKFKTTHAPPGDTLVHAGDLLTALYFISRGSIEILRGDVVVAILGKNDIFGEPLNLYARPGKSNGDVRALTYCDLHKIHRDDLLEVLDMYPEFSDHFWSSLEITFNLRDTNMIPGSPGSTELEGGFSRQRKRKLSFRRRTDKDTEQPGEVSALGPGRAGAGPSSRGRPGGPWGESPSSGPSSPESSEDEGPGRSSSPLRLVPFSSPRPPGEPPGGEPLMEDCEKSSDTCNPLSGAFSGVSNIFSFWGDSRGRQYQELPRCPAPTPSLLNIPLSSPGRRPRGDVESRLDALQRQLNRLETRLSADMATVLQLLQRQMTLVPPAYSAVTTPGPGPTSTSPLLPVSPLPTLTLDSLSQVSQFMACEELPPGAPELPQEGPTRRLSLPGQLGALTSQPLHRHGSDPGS
Cytochrome P450 1A2 (Homo sapiens), sequence (P05177 whole entry, looked up): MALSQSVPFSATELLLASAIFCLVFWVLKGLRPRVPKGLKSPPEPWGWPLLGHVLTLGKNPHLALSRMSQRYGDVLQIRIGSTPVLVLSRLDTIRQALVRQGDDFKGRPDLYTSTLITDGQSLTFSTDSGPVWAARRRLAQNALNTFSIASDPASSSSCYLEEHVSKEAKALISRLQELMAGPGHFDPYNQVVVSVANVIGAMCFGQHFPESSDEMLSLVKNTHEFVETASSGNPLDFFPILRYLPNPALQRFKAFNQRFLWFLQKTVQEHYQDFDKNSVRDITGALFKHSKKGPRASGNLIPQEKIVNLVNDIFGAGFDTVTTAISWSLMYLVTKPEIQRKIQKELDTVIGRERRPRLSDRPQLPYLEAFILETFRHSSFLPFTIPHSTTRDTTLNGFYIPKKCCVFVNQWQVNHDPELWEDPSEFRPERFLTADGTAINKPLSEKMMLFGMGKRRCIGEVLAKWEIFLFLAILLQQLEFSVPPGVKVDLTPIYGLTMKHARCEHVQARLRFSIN

Turning to `CC1=C(O)C(=O)C(C)O1` (stereo not drawn), the molecule was classed as inactive in assay [1], in [2], in assay [3], in assay [4], in assay [5] and in [6]. Moreover, the molecule was called inactive in assay [8] and in assay [9]. Moreover, the Potency result in assay [7], in assay [10], in assay [11], in [12], in assay [14] and in assay [15] was “inactive” throughout. Also, in [13], the Potency was 28.9 µM (active).
On to `O=[N+]([O-])c1c(Cl)cc(Cl)cc1Cl`, for which the molecule was classed as inactive in assay [1], in [2], in assay [3], in assay [4], in assay [5] and in [6]. The outcome in [8] and in assay [9] was inactive. Also, the Potency entry in assay [7], in assay [10], in assay [11], in [16], in assay [12] and in assay [14] was “inactive” each time. Moreover, in [15], the Potency result is “inactive”. Also, the Potency in [13] was 39.5 µM (active).
With `CCOC(=O)CC1(C)OCC(C)O1` (stereo not drawn), the molecule was classed as inactive in assay [1], in [2], in assay [3], in [4], in [5] and in assay [6]. The outcome in assay [8] and in [9] was inactive. Besides, the Potency result in [7], in [10], in assay [11], in assay [16], in [12] and in assay [13] was “inactive” in each case. Besides, the Potency result in [14] and in assay [15] was “inactive” in each case.
For `CCC(=O)CC`, the result in assay [1], in [2], in assay [3], in assay [4], in [5] and in assay [6] was inactive. The result in assay [8] and in assay [9] was inactive. The Potency entry in assay [7], in assay [10], in assay [11], in assay [16], in assay [12] and in assay [15] was “inactive” in each case.
In the case of `CCCCCCCCCCOC(C)=O`, the result in [1], in assay [2], in assay [3], in [4], in assay [5] and in [6] was inactive. Also, the call in assay [8] and in assay [9] was inactive. For the same molecule, the Potency result in [7], in assay [10], in assay [11], in assay [16], in assay [12] and in assay [13] was “inactive” in each case. Besides, the Potency result in assay [14] and in [15] was “inactive” each time.
On to `C=CCOC(=O)CCCCCC`, for which the result in [1], in assay [2], in assay [3], in assay [4], in assay [5] and in assay [6] was inactive. For the same molecule, the call in assay [8] and in [9] was inactive. The Potency entry in [7], in [10], in assay [11], in assay [16], in [12] and in assay [13] was “inactive” in each case. Further, the Potency result in [14] and in assay [15] was “inactive” in each case.
For the molecule `COc1cc(/C=C/C(N)=O)cc(OC)c1OC`, the call in assay [1], in assay [2], in [3], in assay [4], in assay [5] and in assay [6] was inactive. Also, the call in [8] and in [9] was inactive. In addition, the Potency entry in [7], in assay [10], in [11], in assay [12], in assay [14] and in assay [15] was “inactive” each time. Moreover, in assay [13], the Potency is 21.9 µM (active).
